# Screening data from PubChem BioAssay.
# TR SRC2 fluor cs = alters Texas Red total fluorescence, flagging assay interference; 0.29% of 280,000 active; Potency, µM (top dose mostly 106 µM); TRb/SRC2 Texas Red total fluorescence interference; active = well fitted curve in either direction with a large enough effect; inconclusive = small, poorly fitted or top-dose-only effect
#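 Flags fluorescent or light-absorbing compounds by total fluorescence, S + 2P, at 555 nm excitation and 632 nm emission. Mixture: 20 nM Texas Red SRC2 peptide, 0.6 uM human TRb LBD, 1 uM T3, 5% DMSO; compound exposure 5 h at ambient temperature.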
# TRb SRC2 PPI = disrupts binding of human TR beta to SRC2; 0.065% of 280,000 active; P10828; TRbeta-SRC2 peptide binding, fluorescence polarization; receptor liganded with 1 µM T3; Potency, µM (top dose mostly 106 µM), actives largely listed as inhibitors; also: nearly all actives have a fitted effect of over 50% in size
#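 Read-out is fluorescence polarization (555 nm excitation, 632 nm emission) of a Texas Red SRC2 coactivator peptide; loss of signal reflects blocked binding to human TRb ligand-binding domain in the presence of 1 uM T3.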
# APEX1 inh = APE1 (human) endonuclease inhibition. P27695. recombinant APE1, TAMRA/BHQ-2 abasic DNA cleavage fluorescence. Potency, µM (highest dose often 65.8 µM), most hits filed as inhibitors. 0.35% of 350,000 active. AID 2517; also: nearly all actives have a fitted effect of over 55% in size
#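 APE1 at 0.75 nM preincubated 15 min at room temperature with compound. Reaction then started with 50 nM double-stranded THF-abasic substrate labelled with TAMRA/BHQ-2, and 525/598 nm fluorescence read kinetically. Activity taken as third-minus-first read difference, normalized to DMSO and NSC13755 controls.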
# BLM helicase inh = blocks DNA unwinding by human BLM helicase; Potency, µM (doses to about 56.1 µM), hits mostly inhibitors; P54132; 0.2% of 350,000 active; recombinant BLM DNA unwinding, fluorescence dequenching; also: nearly all actives have a fitted effect of over 35% in size
# Target sequence (P54132 whole entry, looked up): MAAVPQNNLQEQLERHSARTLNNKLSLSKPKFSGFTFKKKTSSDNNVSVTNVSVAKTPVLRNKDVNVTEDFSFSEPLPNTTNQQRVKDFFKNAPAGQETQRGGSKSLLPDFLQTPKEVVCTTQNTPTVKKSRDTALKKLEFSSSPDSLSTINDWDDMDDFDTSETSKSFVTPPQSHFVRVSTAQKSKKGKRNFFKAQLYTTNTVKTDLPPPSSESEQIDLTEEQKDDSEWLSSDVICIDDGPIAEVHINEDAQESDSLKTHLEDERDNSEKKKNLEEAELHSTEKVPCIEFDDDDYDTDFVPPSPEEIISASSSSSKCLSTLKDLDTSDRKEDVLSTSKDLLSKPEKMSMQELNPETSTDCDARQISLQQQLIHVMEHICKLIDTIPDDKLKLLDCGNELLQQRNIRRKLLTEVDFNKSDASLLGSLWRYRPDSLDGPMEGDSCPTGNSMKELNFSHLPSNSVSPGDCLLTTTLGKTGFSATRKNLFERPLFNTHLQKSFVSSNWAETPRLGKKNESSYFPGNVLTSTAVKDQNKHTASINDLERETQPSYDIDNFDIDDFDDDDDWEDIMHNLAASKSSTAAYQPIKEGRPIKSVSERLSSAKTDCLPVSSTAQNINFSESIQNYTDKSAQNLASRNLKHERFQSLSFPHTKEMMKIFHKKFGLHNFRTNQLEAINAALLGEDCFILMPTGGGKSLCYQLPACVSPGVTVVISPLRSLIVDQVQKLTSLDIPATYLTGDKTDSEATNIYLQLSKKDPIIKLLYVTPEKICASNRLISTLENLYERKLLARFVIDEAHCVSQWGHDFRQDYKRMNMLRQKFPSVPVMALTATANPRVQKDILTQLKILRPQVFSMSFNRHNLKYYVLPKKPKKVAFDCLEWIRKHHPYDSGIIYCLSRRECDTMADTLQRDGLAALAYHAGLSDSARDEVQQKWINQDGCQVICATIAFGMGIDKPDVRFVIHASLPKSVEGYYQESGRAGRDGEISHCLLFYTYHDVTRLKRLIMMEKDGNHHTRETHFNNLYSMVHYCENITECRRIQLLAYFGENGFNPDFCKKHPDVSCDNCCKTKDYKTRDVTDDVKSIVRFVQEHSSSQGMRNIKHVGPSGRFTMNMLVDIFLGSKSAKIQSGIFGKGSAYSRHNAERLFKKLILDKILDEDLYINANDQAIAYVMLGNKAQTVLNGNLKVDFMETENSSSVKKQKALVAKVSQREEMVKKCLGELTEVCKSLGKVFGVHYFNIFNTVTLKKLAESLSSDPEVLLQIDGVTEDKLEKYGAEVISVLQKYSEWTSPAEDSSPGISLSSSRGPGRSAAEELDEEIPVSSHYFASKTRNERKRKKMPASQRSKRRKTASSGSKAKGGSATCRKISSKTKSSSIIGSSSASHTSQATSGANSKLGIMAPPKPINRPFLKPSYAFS
# GoLoco inh red = RGS12 GoLoco-Gai1 interaction inhibition; P63096; Gai1:RGS12 GoLoco peptide FP, rhodamine, 10 min; Potency, µM (top dose mostly 61.6 µM), actives largely listed as inhibitors; 0.44% of 230,000 active; active = well fitted inhibition curve with a large enough effect, not every such curve was filed as active; inactive = no such curve, though single readings can be large or run the other way; also: nearly all actives have a fitted effect of over 30% in size
# RECQ1 inh-1 = blocks DNA unwinding by human RECQ1. AID 2549. RECQ1 DNA unwinding, red fluorescence kinetic read. Potency, µM (series often up to 57.3 µM), most hits filed as inhibitors. 0.54% of 240,000 active; also: nearly all actives have a fitted effect of over 30% in size
#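 50 nM RECQ1T1 preincubated 15 min with compound in Tris pH 8.0 buffer with MgCl2, DTT, Tween-20 and 2.5 ug/ml poly(dI-dC); started with 200 nM TAMRA/BHQ-2 forked duplex and 2 mM ATP. Unwinding read as fluorescence (525/598 nm), two reads 2 h apart.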
# RECQ1 inh conf = confirmation of human RECQ1 helicase inhibitors; shares compounds with RECQ1 inh-1; RECQ1 helicase DNA unwinding, fluorescence; Potency, µM (top dose mostly 229 µM), usual class: inhibitors; 28% of 610 active; also: nearly all actives have a fitted effect of over 45% in size
# RECQ1 ADP FP = ADP displacement flagged in RECQ1 inhibitor counter-screen | ADP fluorescence polarization displacement counterscreen | 27% of 530 active | AID 2711 | shares compounds with RECQ1 inh-1 | Potency, µM (titrated, usually from 228 µM), usual class: inhibitors; also: nearly all actives have a fitted effect of over 45% in size
# RECQ1 inh-2 = confirmation of human RECQ1 helicase inhibitors. shares compounds with RECQ1 inh-1. recombinant RECQ1 DNA unwinding, red fluorescence. Potency, µM (titrated, usually from 119 µM), usual class: inhibitors. 15% of 1,100 active. AID 504841; also: nearly all actives have a fitted effect of over 50% in size
# A number is an active result; - = inactive; ? = inconclusive; . = no result given; [ ] = remark or other dose. A selection: hits, their analogues and other compounds. The true share with any hit is near 0.9%. Unless noted, calls follow the shape of the dose curve; as a rule, active = well fitted curve in the direction sought with a large enough effect; inconclusive = small, poorly fitted or top-dose-only effect, or another doubt; inactive = no such curve, though single readings can be large; an effect the other way counts as inactive or inconclusive.
SMILES,TR SRC2 fluor cs,TRb SRC2 PPI,APEX1 inh,BLM helicase inh,GoLoco inh red,RECQ1 inh-1,RECQ1 inh conf,RECQ1 ADP FP,RECQ1 inh-2
O=C(O)/C=C/C(=O)N1Cc2cc3ccccc3nc2C1,-,-,-,-,-,?,.,.,-
CCOc1cccc(NC(=O)c2ccc(S(=O)(=O)N3CCCC3)cc2)c1,-,-,-,-,-,12.6µM,.,.,-
C/C(=C\C[Si](C)(C)C)CC[C@H](O)C1=CCCCC1=O,-,-,-,-,-,-,.,.,.
CO/N=C/C=C1/N(C)c2ccccc2C1(C)C,-,-,-,-,-,-,.,.,.
O=c1c2c(nc3n1CCCCC3)sc1c(O)c(Br)ccc12,-,-,-,-,-,-,.,.,.
O=C(O)CC(CCc1ccccc1)OC1OC(CO)C(O)C(O)C1O (stereo unspecified),-,-,0.35µM,-,-,3.5µM,-,.,.
O=c1c2ccccc2nc2sc(Nc3ccc(Br)cc3)nn12,.,.,-,.,.,.,.,.,.
O=C(O)CSc1nnc(Cn2nnc3ccccc32)n1CCc1ccccc1,-,-,-,-,-,-,-,-,.
Cc1cnc(CNc2ncnc3ccc(-c4ccc5c(c4)OCO5)cc23)cn1,.,.,-,-,-,20µM,.,.,?
O=C(O)c1ccccc1-n1cnnn1,-,-,-,-,-,-,.,.,.
COC(=O)NC(C(=O)OC)(C(=O)OC)c1ccccc1,-,-,-,-,-,-,.,.,.
CN(C(=O)C1CCCN(c2ncnc3c2nc2n3CCCCC2)C1)c1ccccc1F (stereo unspecified),-,-,.,-,.,.,.,.,.
O=C(O)c1ccccc1C(=O)Nc1cccc([N+](=O)[O-])c1,-,-,-,-,-,-,.,.,.
CS(=O)(=O)c1ccc2nc(NC(=O)c3ccc(NS(=O)(=O)c4ccc(F)c(F)c4)cc3)sc2c1,-,-,-,-,-,32µM,.,.,-
O=C(Nc1ccc(S(=O)(=O)N2CCCCC2)cc1)c1ccc(CN2CCc3ccccc3C2)cc1,-,-,-,-,-,?,.,.,-
CCN(CC)S(=O)(=O)c1ccc(OC)c(NC(=O)/C=C/c2ccco2)c1,-,-,-,-,-,25.1µM,.,.,-
CC(C)(C)OC(=O)N1CCCC1C(=O)NC1COC2CC(n3cc(F)c(=O)[nH]c3=O)OC12 (stereo unspecified),-,-,-,-,.,-,.,.,.
CCOc1cc(NC(=O)c2cnccn2)c(OCC)cc1NC(=O)c1cccc(F)c1,-,-,-,-,-,-,-,?,.
O=C1CC(c2ccco2)CC(O)=C1C=Nc1cc(Cl)ccc1O (stereo unspecified),-,-,7.1µM,-,-,22µM,.,.,?
Cc1c(N=Nc2ccc(O)cc2)c(=O)n(-c2ccccc2)n1C,-,-,-,-,-,-,.,.,.
Cc1ccc2nc(-c3cc(NC(=O)COc4ccc(C)c(C)c4)ccc3Cl)oc2c1,?,-,.,-,.,.,.,.,.
C=CCn1c(=O)[nH]c2cc(C(=O)N3CCN(c4ccc(C(C)=O)cc4)CC3)ccc2c1=O,-,-,-,-,-,4.47µM,?,-,?
O=C(CN(Cc1ccccc1)S(=O)(=O)c1ccccc1)N/N=C/c1ccccc1[N+](=O)[O-],-,-,-,-,-,-,-,-,.
Cc1noc(C)c1COc1ccc(C(=O)Nc2ccccc2)cc1,-,-,-,-,-,-,-,?,.
Cc1cc(C(=O)NCc2cccs2)ccc1[N+](=O)[O-],-,-,-,-,-,-,.,.,.
SMILES,TR SRC2 fluor cs,TRb SRC2 PPI,APEX1 inh,BLM helicase inh,GoLoco inh red,RECQ1 inh-1,RECQ1 inh conf,RECQ1 ADP FP,RECQ1 inh-2
CCOc1ccc(/C=C(\C(=O)O)c2ccc(S(=O)(=O)N3CCOCC3)s2)cc1OC,-,-,-,-,-,-,-,?,.
COc1ccc(/C=C2\SC(=O)N(CC(=O)NNC(=O)c3ccccc3O)C2=O)cc1,-,-,-,-,-,2.82µM,.,.,?
CC(=O)Nc1ccc(-c2csc(N3CCC(C(N)=O)CC3)n2)cc1,.,.,-,.,.,.,.,.,.
O=C(CN(c1ccccc1)S(=O)(=O)c1ccccc1)NCCSCc1ccco1,-,-,7.9µM,-,-,14µM,50µM,50µM,?
CC(C)C(NS(=O)(=O)c1cccc2nsnc12)C(=O)N1CCn2c1nc1ccccc12 (stereo unspecified),-,-,-,-,-,-,-,?,.
O=C(CSc1nnc(SCc2cccc3ccccc23)s1)N/N=C/c1c[nH]c2ccccc12,-,-,-,-,-,-,.,.,.
COC(=O)[C@H]1O[C@@H](c2cc(OC)c(C)c(OC)c2O)[C@H](C)[C@@H](O)[C@H]1C,-,-,-,-,-,-,.,.,.
CC(C)Oc1ccc(CNC(=O)C2CCN(c3nc4ccccc4nc3C(F)(F)F)CC2)cc1,-,-,.,-,.,.,.,.,.
C=CCN1C(=O)CS/C1=C(\C#N)S(=O)(=O)c1ccc(C)cc1,39.8µM[fluorescent],?,-,-,-,20µM,.,.,?
CCCN1C(=O)/C(=C/c2ccc(C)o2)SC1=Nc1ccc(OCC)cc1,-,-,-,-,-,-,.,.,.
CC[N+](CC)(CC)CCOc1ccc(/C=C\c2ccccc2)cc1,-,-,-,-,-,-,.,.,.
C=CCC(C)(O)c1cccs1 (stereo unspecified),-,-,-,-,-,-,.,.,.
Cc1c(C)c2c(c(C)c1O)CCC(C)(COc1ccc(CC3SC(=O)NC3=O)cc1)O2 (stereo unspecified),-,-,-,-,-,?,.,.,?
CCn1c(SCC(=O)c2ccc(O)c(O)c2)nnc1-c1ccc(C)cc1,-,-,?,-,-,10µM,?,-,?
CC1=C(C)C(=O)C(N2CCOCC2)=CC1=O,-,-,-,-,-,-,.,.,.
Cc1cc(C)c2nc(-c3ccccn3)cc(C(=O)Nc3ccc(S(=O)(=O)Nc4onc(C)c4C)cc3)c2c1,-,-,?,?,-,?,.,.,?
COc1ccc(C(=O)NNc2ncnc3c2cnn3-c2cccc(Cl)c2)cc1OC,-,-,.,-,.,.,.,.,.
CCOc1ccc(-n2c(SCc3ccccc3)nc3c([nH]c4ccccc43)c2=O)cc1,-,-,.,-,.,.,.,.,.
